Pf growth 96h: P. falciparum growth inhibition at 96 hours; P. falciparum luciferase reporter growth, 96 h; AID 504834; 320,000 compounds, 6.9% hits; Potency, µM (titrated, usually from 28.7 µM), actives largely listed as inhibitors
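Two parasite generations (96 h, 37 C, 5% CO2) of compound exposure in infected erythrocytes (0.05% parasitemia, 2% hematocrit). Luciferase-reporter P. falciparum; decreased luminescence indicates inhibited growth, aimed at apicoplast-acting delayed death.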
NS1 function inh: influenza NS1 inhibition; Potency, µM (series often up to 46.1 µM); 270,000 compounds, 0.4% hits; AID 2326; calls by dose curve; further: actives are rising curves; nearly all actives have a fitted effect of over 50% in size
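S. cerevisiae expressing influenza A NS1, grown in glucose, washed, then diluted 1:100 into pH 6.0 -URA galactose medium with 23 nl compound. Growth recovery read as OD600; NS1-free strain serves as control.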
RE007 growth inh: less growth of the S. pombe RE007 Vpr strain | S. pombe RE007 Vpr strain, BacTiter-Glo ATP luminescence, 24 h | Potency, µM (top dose mostly 92.2 µM), actives largely listed as inhibitors | 360,000 compounds, 0.21% hits | AID 651644; active means well fitted falling curve with a large enough effect; inconclusive means small, poorly fitted or top-dose-only effect; inactive means no such curve, though single readings can be large or run the other way; further: nearly all actives have a fitted effect of over 50% in size
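Fission yeast RE007 carrying one integrated HIV-1 vpr copy, seeded at OD 0.01 in PMG+AL medium with 23 nL pinned compound. Grown 24 h at 30 degrees; viability read by BacTiter-Glo luminescence after 5 min.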
Pf growth 48h: inhibits P. falciparum growth in the first generation, 48 h; P. falciparum luciferase growth in erythrocytes, 48 h; AID 504832; 310,000 compounds, 5.9% hits; Potency, µM (titrated, usually from 28.7 µM), usual class: inhibitors
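Growth was read as firefly luciferase luminescence after a 48 h, 37 C, 5% CO2 exposure of compounds to reporter-bearing P. falciparum cultures (0.1% parasitemia, 2% hematocrit final) in Albumax-supplemented RPMI 1640.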
SARS PLP yeast: blocks SARS-CoV papain-like protease in a yeast assay | S. cerevisiae expressing SARS-CoV PLpro, growth rescue | Potency, µM (doses to about 32.9 µM), usual class: activators | 330,000 compounds, 0.19% hits | AID 485353; calls by dose curve; further: nearly all actives have a fitted effect of over 55% in size
Large screens that a line does not name were inactive; ! = not confirmed by another sample. Only some compounds are listed: those with a hit (about 9.5% of all), similar ones and a draw of the others. Unless noted, the call rests on the fitted dose curve; in most records, active means well fitted inhibition curve with a large enough effect; inconclusive means small, poorly fitted or top-dose-only effect, or another doubt; inactive means no such curve, though single readings can be large or run the other way.

Cc1ccc(N=Cc2cccc(O)c2O)c(C)c1	Pf growth 96h 12µM, Pf growth 48h inconclusive (no result: RE007 growth inh)
Cc1ccccc1NC(=O)COC(=O)c1c[nH]c(=O)[nH]c1=O	none
CCCC1CC(=O)NC1(C(=O)OCC)C(=O)OCC (stereo unspecified)	none (no result: Pf growth 96h, NS1 function inh, Pf growth 48h, SARS PLP yeast)
CCCCc1ccc(N/C(N)=N/c2nc(C)cc(C)n2)cc1	Pf growth 96h 4.15µM, Pf growth 48h inconclusive
O=c1cc(CSc2nnnn2-c2ccccc2)nc2scc(-c3ccccc3)n12	Pf growth 96h 8.28µM, Pf growth 48h inconclusive
O=C(COC(=O)c1cc(=O)[nH]c2ccccc12)Nc1ccc(F)cc1	none (no result: Pf growth 96h, NS1 function inh, Pf growth 48h)
O=C(c1ccccc1Cc1ccccc1)N1CCN(S(=O)(=O)c2ccccc2Br)CC1	Pf growth 96h 7.4µM, Pf growth 48h 12µM (no result: NS1 function inh)
O=C(CCc1ccc(S(=O)(=O)N2CCOCC2)cc1)OCC(=O)c1ccccc1F	none (no result: Pf growth 96h, NS1 function inh, Pf growth 48h)
CC(=O)Nc1c(C(=O)O)[nH]c2ccccc12	Pf growth 96h 10.4µM
N/C(=N\N=C/c1ccc(Br)cc1)N/N=C\c1ccc(Br)cc1	Pf growth 48h inconclusive
Cc1cc(C(=O)Nc2nncs2)oc1C	Pf growth 96h 2.62µM
c1ccc(COc2cncc(-c3cccnc3)c2)cc1	Pf growth 96h inconclusive, Pf growth 48h 10.4µM (no result: NS1 function inh)
C(=N\Nc1ccccn1)/c1c[nH]c2ccccc12	none
COc1cc(C#CC#CCN2CCCCC2)ccc1O	Pf growth 48h 8.28µM
CCOC(=O)CN(C(=O)CSc1nnc2c(n1)[nH]c1ccc(OC)cc12)c1ccc(F)cc1	Pf growth 48h 9.28µM
CCOc1ccccc1NC(=O)CN(c1ccc(C)cc1)S(=O)(=O)c1c(C)noc1C	Pf growth 48h 4.1µM
CC(C)(C)n1nnnc1C(c1cccnc1)N1CCOCC1 (stereo unspecified)	none
CCOc1ccc(S(=O)(=O)N2CCOCC2)cc1NC(=O)CN1C(=O)NC(CC)(c2ccccc2)C1=O (stereo unspecified)	Pf growth 96h inconclusive, Pf growth 48h 12µM
CC1=C(C(=O)N(C(C)C)C(C)C)CC(CC(=O)NCc2cccs2)C(=O)N1Cc1ccccc1 (stereo unspecified)	none (no result: Pf growth 96h, NS1 function inh, Pf growth 48h, SARS PLP yeast)
COc1cc(C(C(=O)NC2CCCCC2)N(C(=O)Cc2c[nH]c3ccccc23)c2ccccc2C)cc(OC)c1OC (stereo unspecified)	Pf growth 96h inconclusive, NS1 function inh inconclusive, Pf growth 48h 13µM
CN1CCC(=C2c3ccccc3C=Cc3ccccc32)CC1	Pf growth 96h inconclusive, Pf growth 48h 12µM!
COc1ccc(NC(=O)Nc2cccc(Cl)c2Cl)c(OC)n1	Pf growth 96h 9.3µM, Pf growth 48h inconclusive
O=C1N[C@H](Cc2ccccc2)CO1	none (no result: NS1 function inh)
COc1cc(CCCN2C(N)=NC[C@@H]2c2ccccc2)cc(OC)c1OC	Pf growth 96h inconclusive, Pf growth 48h 12µM

Screening data deposited in PubChem BioAssay by National Center for Advancing Translational Sciences (NCATS).
